Tb PYK inh = blocks Trypanosoma brucei pyruvate kinase; TbPYK enzyme, Kinase-Glo Plus ATP luminescence, 45 min; 0.12% of 410,000 active; Potency, µM (top dose mostly 76.8 µM), usual class: inhibitors; Q57TT1; further: nearly all actives have a fitted effect of over 50% in size
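T. brucei PYK with substrate was exposed to pin-transferred compounds across a concentration series, then started with 130 uM ADP (final). After 45 min at room temperature, Kinase-Glo Plus luminescence was read, normalized and curve-fitted.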
Giardia FBPA inh = blocks Giardia fructose-bisphosphate aldolase activity. AID 2451. purified Giardia FBPA. 0.71% of 290,000 active. Potency, µM (top dose mostly 59.6 µM), usual class: inhibitors; further: nearly all actives have a fitted effect of over 55% in size
Target sequence (A8B2U2 whole entry, looked up): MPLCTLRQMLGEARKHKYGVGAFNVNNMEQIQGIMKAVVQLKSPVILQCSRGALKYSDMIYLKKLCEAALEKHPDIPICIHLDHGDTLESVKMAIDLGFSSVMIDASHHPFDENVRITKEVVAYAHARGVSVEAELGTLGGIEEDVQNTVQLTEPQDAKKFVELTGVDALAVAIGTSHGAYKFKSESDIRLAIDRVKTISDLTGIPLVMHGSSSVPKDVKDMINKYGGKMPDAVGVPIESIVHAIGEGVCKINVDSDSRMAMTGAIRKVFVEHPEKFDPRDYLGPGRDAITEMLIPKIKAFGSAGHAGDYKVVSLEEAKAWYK
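Giardia FBPA (40 nM reagent) was preincubated 10 min at RT with compound (up to 57.5 uM final), then substrate plus GAPDH/TPI/NAD/arsenate coupling system with diaphorase/resazurin was added; resorufin fluorescence (525/598 nm) was read after 20 min.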
RE007 growth inh = less growth of the S. pombe RE007 Vpr strain; S. pombe RE007 Vpr strain, BacTiter-Glo ATP luminescence, 24 h; Potency, µM (doses to about 92.2 µM), most hits filed as inhibitors; 0.21% of 360,000 active; AID 651644; active means well fitted falling curve with a large enough effect; inconclusive means small, poorly fitted or top-dose-only effect; inactive means no such curve, though single readings can be large or run the other way; further: nearly all actives have a fitted effect of over 50% in size
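Fission yeast strain RE007, carrying one chromosomally integrated HIV-1 vpr copy, was seeded at OD 0.01 in PMG+AL medium with 23 nL pinned compound. After 24 h at 30 °C and 99% humidity, viability was read by BacTiter-Glo luminescence.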
Sm TGR inh = inhibitors of Schistosoma mansoni thioredoxin glutathione reductase. Q962Y6. purified TGR, DTNB reduction, TNB absorbance 405 nm. Potency, µM (highest dose often 114 µM), most hits filed as inhibitors. 3% of 360,000 active; further: nearly all actives have a fitted effect of over 60% in size
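TGR 20 nM + NADPH 100 uM (dispensed conc.), cpd preinc 15 min RT; start with NADPH (500 uM addition) then DTNB (15 mM addition). Kinetic TNB absorbance, 405 nm filter. Four-parameter Hill fit across titration.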
HCMV antiviral = inhibitors of human cytomegalovirus | HFF cells, HCMV-luciferase reporter, 72 h; stronger effect = lower value | activity change, negative = inhibition, % at 57.5 µM | 4.5% of 410,000 active; in the data active means activity change below about -60%; inconclusive means no clear call, values can overlap the other calls; inactive means above about -39%
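Two compound doses tested in HFFs infected with HCMV-luciferase, MOI 1 PFU/cell, 72 h at 37C. Lysate luminescence read with OneGlo; data normalized against buffer-only and 10uM Salinomycin inhibitor controls.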
FMDV inh = foot and mouth disease virus antiviral activity. Potency, µM (top dose mostly 57.9 µM), hits mostly inhibitors. AID 1159524. FMDV antiviral cell-based qHTS. 1.2% of 410,000 active; calls by dose curve; tested in HEK293T cells; further: read-out not given here; nearly all actives have a fitted effect of over 45% in size
Hits are given with their value; i = inactive; ? = inconclusive; nt = no result shown; [ ] = another dose, or the depositor's remark. Shown are actives, neighbours in structure and some others; about 7.7% of the full set was active somewhere. Unless noted, the call rests on the fitted dose curve; in most records, active means well fitted curve in the direction sought with a large enough effect; inconclusive means small, poorly fitted or top-dose-only effect, or another doubt; inactive means no such curve, though single readings can be large; an effect the other way counts as inactive or inconclusive.

SMILES | Tb PYK inh | Giardia FBPA inh | RE007 growth inh | Sm TGR inh | HCMV antiviral | FMDV inh
COc1ccc2c(c1)CCc1cnc(-n3ncc(C(=O)N(C)CC4CCCN(C)C4)c3C)nc1-2 (stereo unspecified) | nt | nt | nt | nt | nt | i
CC(/C=C1\SC(=S)N(NS(=O)(=O)c2ccc(C)cc2)C1=O)=C\c1ccccc1 | i | i | i | i | i | i
CCN(CC(=O)Nc1cccc(OC)c1)c1ncnc2sc(C)c(C)c12 | i | i | i | i | -73.8 | 20µM
Cc1nn(C(C)C(=O)c2cccc(Cl)c2)c(C)c1[N+](=O)[O-] (stereo unspecified) | i | i | i | i | i | i
COc1ccc(C(=O)c2sc(Nc3cc(Cl)ccc3C)nc2N)cc1OC | i | nt | nt | i | i | i
Oc1[nH]c2c(Cl)cc(Cl)cc2c1N=NC(=S)NCC1CCCO1 (stereo unspecified) | i | i | i | i | -68 | 25µM
COC(=O)c1ccc(C(NC(=O)OCc2ccccc2)/C(F)=C/[C@@H](C)C(=O)N[C@@H](CO)Cc2ccccc2)cc1 (stereo partly specified) | nt | i | nt | nt | nt | nt
O=C(CCl)N=c1sccn1Cc1cccc2ccccc12 | i | i | i | 25µM | -100 | ?
O=C(c1ccco1)N1CCN(C(=O)c2sccc2-c2ccccc2)CC1 | i | i | i | 40µM | i | i
Cc1ccc(S(=O)(=O)N2CCN(c3ccnc4cc(Cl)ccc34)CC2)cc1 | i | i | i | i | -61 | i
COC(=O)C1=C(C(=O)OC)C(C(=O)OC)C(C(=O)OC)C(C(=O)OC)(C(=O)OC)C(C(=O)OC)=C1C(=O)OC (stereo unspecified) | ? | nt | i | nt | i | 40µM
CCCn1c(SCc2nc(-c3cc(OC)ccc3OC)no2)nnc1-c1ccc(Cl)cc1 | i | nt | nt | i | i | ?
CCCn1c(=O)c2sccc2n2c(CCCC(=O)N3CCN(c4cccc(Cl)c4)CC3)nnc12 | i | nt | nt | i | ? | i
CCOc1ccc(-c2c[n+]3c(n2-c2ccccc2)CCCCC3)cc1 | i | i | i | i | -97.9 | ?
COc1ccc(OC)c(NC(=O)Cn2cc(C(=O)c3cccs3)c3ccccc32)c1 | i | nt | nt | i | ? | i
Cc1ccc(NC(=O)c2ccc([N+](=O)[O-])o2)cc1C | i | i | ? | ? | ? | i
c1ccc(Oc2nc(-c3ccccn3)nc3ccccc23)cc1 | i | i | i | i | ? | i
CSc1ncc(/C=C2/C(=O)NC(=O)N(C3CCCCC3)C2=O)cn1 | ? | i | i | 5.01µM | i | i
CCCN1C(=O)/C(=C/c2ccc(C)s2)NC1=S | i | i | ? | ? | i | i
Cc1nnnn1/C(=C\c1ccccc1)C(=O)OCC(=O)Nc1ccc(Cl)cc1F | i | nt | i | i | -95.3 | 28.2µM
C[n+]1c(-c2ccccc2)cc(CCCCc2cc(-c3ccccc3)[n+](C)c(-c3ccccc3)c2)cc1-c1ccccc1 | i | i | i | i | -98 | ?
COc1ccc(NC(=O)Cn2cnc3ccc(S(=O)(=O)N4CCC(C)CC4)cc3c2=O)cc1Cl | i | nt | nt | i | i | i
CC(C)(C)NC(=O)CN1CCN(C(=O)CCl)CC1 | i | i | i | 44.7µM | -63.4 | ?
O=Cc1cn(Cc2cccc(F)c2)c2ccccc12 | i | i | i | i | i | ?
COc1cc2c(c(OC)c1OC)-c1ccc(OC)c(=O)cc1C(NC(=O)c1ccccc1)CC2 (stereo unspecified) | i | nt | i | nt | -74.5 | i
SMILES | Tb PYK inh | Giardia FBPA inh | RE007 growth inh | Sm TGR inh | HCMV antiviral | FMDV inh
O=C(c1ccc(-c2ccc([N+](=O)[O-])cc2)o1)N1CCCC(C(F)(F)F)C1 (stereo unspecified) | i | nt | i | ? | -75.8 | i
COC(=O)c1cc(=O)n(CCc2ccc(OC)cc2)c(=Nc2ccc(F)c(Cl)c2)s1 | i | i | i | i | ? | 22µM
CCN(c1ccccc1)S(=O)(=O)c1ccc(N2CCN(c3ccc(OC)cc3)CC2)nc1 | i | nt | i | nt | i | ?
O=C(O)CCc1ccc(-c2ccccc2)n1NC(=O)c1cccs1 | i | i | i | 50µM | i | i
Cc1ccc(N=Cc2cccc(O)c2O)c(C)c1 | nt | ? | nt | i | i | nt
O=C(O)CCc1ccc(-c2cccs2)n1NC(=O)c1ccccc1Br | i | i | i | ? | i | i
Cc1cc(C)nc(N2CCC(C(=O)NCCc3ccccc3)CC2)n1 | i | i | i | i | i | i
COc1ccc2oc(=O)cc(CN3CCN(c4ccccc4OC)CC3)c2c1 | i | nt | nt | i | i | i
COc1cccc(NC(=O)c2cnn(-c3ccccc3)c2-n2cccc2)c1 | i | nt | nt | i | -63 | i
Cc1ccc(S(=O)(=O)NCCc2cn3nc(C)c(C)nc3n2)cc1C | i | i | i | i | i | i

Screening results as filed in PubChem BioAssay.
